# Measurements from PubChem BioAssay AID588413 (Sanford-Burnham Center for Chemical Genomics, 2011).
# About 2,500 (0.74%) of roughly 340,000 compounds were called active. This is one part of a sample in which actives are shown more often than they occur.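 Rule for the calls: active = inhibition above about 55% (limit read from the data); inactive = the rest.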
# Assay: Gli-Sufu pathway antagonists, primary screen, luciferase luminescence, Sufu-KO-LIGHT cells, uHTS (AID 588413);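 note: 0% = DMSO-treated cells and 100% = wells with medium but no cells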
# Conditions: Sufu-KO-LIGHT fibroblasts, Gli luciferase reporter luminescence; at 5 µM; hits give high values
row,Compound,inhibition
1,CNCC(O)CN1CCN(c2ccccc2OC)CC1 (configuration not stated),2.51% (inactive)
2,CCOC(=O)c1cnc(-n2nc(C)cc2C)nc1NNc1cc(C)nc(-c2ccccc2)n1,80% (active)
3,CC1(C)CC(=O)C=C(N2CCOCC2)C1,-5.06% (inactive)
4,COc1ccc(CC(=O)NC(C)c2ccc(Cl)c(Cl)c2)cc1S(=O)(=O)N1CCOCC1 (configuration not stated),-4.33% (inactive)
5,CN(C)CCCN(C(=O)c1ccc(S(=O)(=O)N2CCCCCC2)cc1)c1nc2ccc(Br)cc2s1,42.7% (inactive)
6,CCCCCCCCCCOC(=O)Cn1c(COc2ccc(C)cc2)[n+](C)c2ccccc21,83.1% (active)
7,CCOc1ccc(C(=O)Nc2nccs2)cc1[N+](=O)[O-],-24.3% (inactive)
8,Cc1coc2c1c(C)cc1oc(=O)c(CC(=O)NCC(=O)N[C@H](C(=O)O)C(C)C)c(C)c12,23.9% (inactive)
9,CSc1ncccc1C(=O)Nc1nc2ccc(F)cc2s1,56.9% (active)
10,O=C(NCCOCc1ccc(Cl)cc1)c1ncn[nH]1,84.5% (active)
11,Cc1sc2nc(SCCO)n(-c3ccccc3)c(=O)c2c1C,3.29% (inactive)
12,O=C1NNC(c2ccccc2)=N/C1=C\c1ccc(Cl)cc1,5.34% (inactive)
13,Cn1c(=O)c2c(nc(NCCNC(=O)c3ccco3)n2Cc2ccccc2F)n(C)c1=O,-26.1% (inactive)
14,CC(C)c1ccc(/C=C/C(=O)NCCCN2CCOCC2)cc1,-8.47% (inactive)
15,C=CCn1c(Oc2ccc(C(=O)OC)cc2)nc2c1c(=O)n(C)c(=O)n2C,1.23% (inactive)
16,Cn1c(N)c(C(=O)COC(=O)/C=C/c2ccc(OC(F)F)cc2)c(=O)n(C)c1=O,5.01% (inactive)
17,CN(Cc1ccc(CNC[C@H]2O[C@@H](n3cnc4c(N)ncnc43)[C@H](O)[C@@H]2O)o1)S(C)(=O)=O,-0.83% (inactive)
18,CC(C)N(C(=O)CN1CCN(S(=O)(=O)c2ccc(Br)s2)CC1)C(C)C,-1.96% (inactive)
19,Cn1nccc1C(=O)NC1CCCc2c1cnn2-c1ccccc1F (configuration not stated),77.6% (active)
20,Cn1nccc1C(=O)NC1CCCc2c1cnn2-c1ccc(F)cc1F (configuration not stated),73% (active)
21,COc1ccc(N(CC(=O)Nc2ccc(F)c(F)c2)S(=O)(=O)c2c(C)[nH]c(=O)[nH]c2=O)cc1,-1.05% (inactive)
22,COc1ccccc1NC(=O)CCSc1nnc(-c2ccc(O)cc2)o1,-0.57% (inactive)

row,Compound,inhibition
1,Cn1c(=O)n(C)c2cc(CNc3ccc(N4CCOCC4)c(C(=O)O)c3)ccc21,5.36% (inactive)
2,CCS(=O)(=O)Nc1cc(C(=O)OC)ccc1C(=O)OC,-3.7% (inactive)
3,Cc1ccc(-c2nc3c(cnn3-c3ccccc3)c(=O)o2)cc1,56.1% (active)
4,Cc1cc(C(=O)N/N=C/c2ccccn2)c2ccccc2n1,1.36% (inactive)
5,CN1CCN(CCC(=O)N/N=C/C=C2\N(C)c3ccccc3C2(C)C)CC1,29.6% (inactive)
6,O=C1/C(=C\Nc2ccccc2)CCN1c1ncccn1,-39% (inactive)
7,Cc1cc(C(=O)CSc2nc(N)cc(=O)[nH]2)c(C)n1CCc1ccc(Cl)cc1,0.27% (inactive)
8,CSc1ncccc1C(=O)NCc1ccccc1Cl,-8.35% (inactive)
9,Cc1ccsc1C(=O)OCC(=O)c1cc(C)n(CC2CCCO2)c1C (configuration not stated),72.1% (active)
10,Cc1ccc(S(=O)(=O)N(C)C)cc1NC(=O)c1ccc(-n2cncn2)c([N+](=O)[O-])c1,5.99% (inactive)
11,O=C(NCCCN1CCCC1=O)C(=O)NCC1OCCN1S(=O)(=O)c1ccc(Br)cc1 (configuration not stated),9.53% (inactive)
12,Cn1c(=O)c2c(nc(NCc3ccccc3)n2CC(N)=O)n(C)c1=O,0.59% (inactive)
13,COc1ccc(-n2nnc3c(=O)n(CC(=O)OCc4ccccc4)cnc32)cc1,1.46% (inactive)
14,COc1cccc(CN(C)C(=O)CC23CC4CC(CC(C4)C2)C3)c1OC,-2.54% (inactive)
15,CCn1cc(-c2cc(C(=O)O)on2)c(C)n1,-4.15% (inactive)
16,CCC1=[N+]([O-])C(C)(/C(C)=N\O)N(O)C1(C)C (configuration not stated),17.9% (inactive)
17,CCc1cc2cc(OC)ccc2nc1SCC(=O)Nc1cc(OC)c(OC)cc1C(=O)O,-8.77% (inactive)
18,CC(C)(C)c1ccc(Oc2ccc(N)cc2)cc1,76.2% (active)
19,COc1ccc(-n2c(SCC(=O)Nc3ccc4c(c3)OCO4)nnc2C(C)N2CCCCC2)cc1 (configuration not stated),7.4% (inactive)
20,COc1ccc(C)cc1NC(=S)N1CCOCC1,1.61% (inactive)
21,N#Cc1ccsc1NC(=O)CN1CCN(S(=O)(=O)c2cc(Cl)ccc2Cl)CC1,1.78% (inactive)
22,COc1cc(C(=O)N2CCN(C3CCC(C)CC3)CC2)cc(OC)c1OC (configuration not stated),5.83% (inactive)

row,Compound,inhibition
1,Cc1ccc(S(=O)(=O)N(Cc2cc3ccccc3[nH]c2=O)CC2CCCO2)cc1 (configuration not stated),64.1% (active)
2,Cc1ccc2cc(/C=N/Nc3ccc(C(=O)O)cc3)c(Cl)nc2c1,-101% (inactive)
3,Cc1cc(C(=O)CSc2nc(N)cc(=O)[nH]2)c(C)n1-c1cccc(F)c1,56.6% (active)
4,CCCCn1c(SCC(=O)N2CCCC2=O)nc2cc(S(N)(=O)=O)ccc21,5.29% (inactive)
5,CN1CCN(C(=O)N2c3ccccc3CCc3ccccc32)CC1,0.29% (inactive)
6,C/C(=N\NC(=O)c1ccccc1F)c1ccccn1,58.4% (active)
7,CSc1ncccc1C(=O)Nc1ccc2c(c1)OCO2,-2.99% (inactive)
8,CCCN(c1ccc(C)cc1)c1nc(=O)c2cccnc2s1,11.6% (inactive)
9,COC(=O)c1sc(NC(=S)NC(=O)c2ccc(C)cc2)nc1C,-41.9% (inactive)
10,C=CCOC(=O)C1=C[C@@H](c2ccc3c(c2)OCO3)C[C@@H](OCCCCO)O1,98.8% (active)
11,CCC1CCCCN1C(=S)NC(=O)c1ccco1 (configuration not stated),3.37% (inactive)
12,COCCCNC(=O)Cn1cc(C(=O)C2CC2)c2ccccc21,5.8% (inactive)
13,Cc1ccc(NC(=O)c2ccc(CSc3ncnc4nc[nH]c34)cc2)c(C)c1,-3.19% (inactive)
14,CCOc1ccc(NS(=O)(=O)c2ccc(C)c(C(N)=O)c2)cc1,29.7% (inactive)
15,CN(CC(=O)O)C(=O)c1ccccc1,-17.4% (inactive)
16,CS(=O)(=O)N1CCCC(C(=O)Nc2ccccc2C(F)(F)F)C1 (configuration not stated),-2.21% (inactive)
17,CC1CCCN(CC(O)COCc2ccccc2)C1 (configuration not stated),12.2% (inactive)
18,Cn1c(=O)n(C)c2cc(NS(=O)(=O)c3ccc(F)cc3)ccc21,0.54% (inactive)
19,C/C(=N\NC(=O)Cc1ccc(Cl)cc1)c1ccccn1,88% (active)
20,COc1cccc(NC(=S)NC(=O)c2c(Cl)c(C)nn2C)c1,-24.8% (inactive)
21,CCN(CC(=O)Nc1ccc(OC)cc1)C(=O)CSCc1ccc(C)cc1,-9.04% (inactive)
22,CCC(NC(=O)C1CCCC1)c1ccc(C)cc1 (configuration not stated),-10.2% (inactive)

row,Compound,inhibition
1,Cc1ccc2nc(SCC(=O)NC3CCCC3)[nH]c2c1,19.8% (inactive)
2,Cc1cc(N2C(=O)C(=O)/C(=C(/O)c3ccccc3)C2c2cccc(Br)c2)no1 (configuration not stated),7.53% (inactive)
3,CCOC(=O)N(Cc1ccccc1)C1CC1,0.91% (inactive)
4,O=C(CC(O)(C(F)(F)F)C(F)(F)F)Nc1ccc(Cl)c(Cl)c1,78.9% (active)
5,COc1ccc2cc(C3=CC(=O)C[C@H](c4ccc5c(c4)OCO5)C3)ccc2c1,-5.21% (inactive)
6,COc1c(O)ccc2c1CN1CCc3cc4c(cc3C1C2)OCO4 (configuration not stated),-25.1% (inactive)
7,CC(=O)N1CCC(C(=O)Nc2nc(-c3ccccc3)ns2)CC1,-14.5% (inactive)
8,CCCCOC(=O)CNc1nnc(SCC(=O)OCC)[nH]c1=O,-6.62% (inactive)
9,Cc1ccc(OS(=O)(=O)c2ccc(-c3csc(C)n3)s2)c(C)c1,-1.77% (inactive)
10,S=C(Cc1ccc(Cl)cc1)N1CCOCC1,2.66% (inactive)
11,CCCc1nc(N)nc2c1C(=O)CC(C)(C)C2,77.6% (active)
12,Cc1ccccc1C1=N/C(=C/c2cccnc2)C(=O)O1,-7.01% (inactive)
13,CC(C)c1ccc(C=NNc2ccc([N+](=O)[O-])cn2)cc1,-110% (inactive)
14,Cc1ccc(C(=O)NCC(=O)O)s1,-7.96% (inactive)
15,NC(=O)CC(NC(=O)Cc1ccc(Br)cc1)c1ccc(NC2CC3CCC2C3)c([N+](=O)[O-])c1 (configuration not stated),19% (inactive)
16,Cc1ccc(OCCNC(=O)CN2C(=O)NC3(CCCC3)C2=O)cc1,-5.27% (inactive)
17,Oc1ccc(/C=N/Nc2ccc(C(F)(F)F)cn2)cc1O,75.1% (active)
18,Cc1nnc(SCC(=O)Nc2cccc(N)c2)n1-c1ccccc1,-28.9% (inactive)
19,CN1CCN(c2cc(=O)n(-c3ccc(Cl)cc3)c(=O)[nH]2)CC1,7.35% (inactive)
20,C=CCNC(=S)/N=c1/ccccn1Cc1ccccc1,67.3% (active)
21,O=S(=O)(Cc1ccc(Cl)cc1Cl)c1ccc(Cl)cc1,-10.2% (inactive)
